# In PubChem BioAssay AID652217 (Sanford-Burnham Center for Chemical Genomics, 2013):
# In all, about 1,800 compounds went through this assay and about 240 (13%) were called active. Only a selection was taken, and actives are over-represented in it overall. Unmarked numbers belong to inactive results. No stated cut-off is given here; in the data, active means inhibition above about 40%; inactive means the rest.
# Molecular target: NEDD8-conjugating enzyme Ubc12 (Homo sapiens) + NEDD8-activating enzyme E1 regulatory subunit (Homo sapiens) (UniProt P61081+Q13564)
# Sequence (P61081 whole entry, looked up): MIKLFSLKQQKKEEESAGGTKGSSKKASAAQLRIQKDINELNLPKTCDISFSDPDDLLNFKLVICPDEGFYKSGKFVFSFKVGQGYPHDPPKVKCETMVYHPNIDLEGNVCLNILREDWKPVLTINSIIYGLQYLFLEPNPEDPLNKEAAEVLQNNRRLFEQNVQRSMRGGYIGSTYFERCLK
# Sequence (Q13564 whole entry, looked up): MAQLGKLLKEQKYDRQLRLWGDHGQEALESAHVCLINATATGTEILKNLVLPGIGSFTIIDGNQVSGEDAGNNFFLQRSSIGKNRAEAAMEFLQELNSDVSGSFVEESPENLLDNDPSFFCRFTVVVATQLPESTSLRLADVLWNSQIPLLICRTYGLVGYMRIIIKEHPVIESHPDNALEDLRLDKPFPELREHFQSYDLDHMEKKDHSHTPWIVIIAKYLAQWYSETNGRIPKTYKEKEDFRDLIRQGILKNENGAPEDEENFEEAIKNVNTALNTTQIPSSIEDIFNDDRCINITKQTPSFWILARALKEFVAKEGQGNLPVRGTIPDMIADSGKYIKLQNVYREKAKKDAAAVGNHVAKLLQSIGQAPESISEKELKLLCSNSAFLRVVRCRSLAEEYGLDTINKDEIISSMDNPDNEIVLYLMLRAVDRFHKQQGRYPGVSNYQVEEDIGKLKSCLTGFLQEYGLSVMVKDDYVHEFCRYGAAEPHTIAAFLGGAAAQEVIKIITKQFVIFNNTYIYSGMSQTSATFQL
# Assay: blockade of NEDD8 conjugation to cullin – biochemical, TR-FRET, single concentration, confirmation (AID 652217);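 further: neddylation substrate is the cullin 1 ring ligase complex with SKP2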
# Settings: TR-FRET cullin neddylation biochemical assay; at 25 µM; hits give high values
row,SMILES,inhibition
1,CCCCC(=O)N/N=C/c1c(O)n(CCC2=CCCCC2)c(=O)[nH]c1=O,2.57%
2,CCC(C)n1c(O)c(/C=N/Nc2nc3c(c(=O)n(C)c(=O)n3C)n2C)c(=O)[nH]c1=S (centres undefined),-31.5%
3,CCN1c2nc3c(C)cccn3c(=O)c2CC2(C(=O)N(C)C(=O)N(C)C2=O)C1C (centres undefined),9.81%
4,CC(=CCOc1ccc2ccc(=O)oc2c1)C1=CC(=O)C(C)(C)O1,44.2% (active)
